# PubChem BioAssay AID1159580 (chemical genetic matrix, 2015)
# Screen size: about 5,500 compounds; about 2,000 (36%) were called active. Another 18% or so got no clear call; they are omitted. Some of the results follow. Unmarked numbers belong to inactive results. Cut-off read from the data, not from the text of the source: active = normalized growth mostly below about 0.91 (no sharp cut-off); inconclusive = no clear call, values can overlap the other calls; inactive = mostly above about 0.92.
# Experiment: chemical genetic growth profiling, strain panel (AID 1159580);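 note: tested at 20 µM; growth read once vehicle control cultures reached saturation at 30 °C; 1 = growth at the plate median or of vehicle wells; lower values mean less growth of the strain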
# Details: growth OD
structure (smiles),measurement,setting,value
COc1ccc2c(c1)OC[C@@H](Cc1ccc(OC)c(OC)c1)[C@H]2O,normalized growth,"S. cerevisiae deletion strains, locus YJR066W, strain TOR1, hits give low values",0.913
same,normalized growth,"S. cerevisiae deletion strains, locus YKL009W, strain mrt4, hits give low values",0.954
same,normalized growth,"S. cerevisiae deletion strains, locus YKL068W, hits give low values",0.973
same,normalized growth,"S. cerevisiae deletion strains, locus YKL085W, strain MDH1 (second series), hits give low values",0.976
same,normalized growth,"S. cerevisiae deletion strains, locus YKL085W, strain MDH1, hits give low values",0.976
same,normalized growth,"S. cerevisiae deletion strains, locus YKL160W, strain elf1, hits give low values",1.01
same,normalized growth,"S. cerevisiae deletion strains, locus YKL190W, strain CNB1, hits give low values",0.997
same,normalized growth,"S. cerevisiae deletion strains, locus YKR001C, strain vps1, hits give low values",0.84 (active)
same,normalized growth,"S. cerevisiae deletion strains, locus YKR026C, strain gcn3, hits give low values",1
same,normalized growth,"S. cerevisiae deletion strains, locus YKR091W, strain srl3, hits give low values",1
same,normalized growth,"S. cerevisiae deletion strains, locus YLL001W, strain dnm1, hits give low values",0.979
same,normalized growth,"S. cerevisiae deletion strains, locus YLL026W, hits give low values",0.996
same,normalized growth,"S. cerevisiae deletion strains, locus YLL041C, strain sdh2, hits give low values",1
same,normalized growth,"S. cerevisiae deletion strains, locus YLR027C, strain aat2, hits give low values",1.01
same,normalized growth,"S. cerevisiae deletion strains, locus YLR039C, strain RIC1, hits give low values",0.675 (active)
same,normalized growth,"S. cerevisiae deletion strains, locus YLR058C, strain SHM2, hits give low values",1
same,normalized growth,"S. cerevisiae deletion strains, locus YLR102C, strain apc9, hits give low values",0.981
same,normalized growth,"S. cerevisiae deletion strains, locus YLR113W, strain HOG1, hits give low values",0.871
same,normalized growth,"S. cerevisiae deletion strains, locus YLR221C, strain rsa3, hits give low values",1.01
same,normalized growth,"S. cerevisiae deletion strains, locus YLR258W, strain gsy2, hits give low values",0.994
same,normalized growth,"S. cerevisiae deletion strains, locus YLR262C, strain YPT6 (second series), hits give low values",0.755 (active)
same,normalized growth,"S. cerevisiae deletion strains, locus YLR262C, strain YPT6, hits give low values",0.641
same,normalized growth,"S. cerevisiae deletion strains, locus YLR268W, strain sec22, hits give low values",0.997
same,normalized growth,"S. cerevisiae deletion strains, locus YLR320W, strain mms22, hits give low values",1.01
same,normalized growth,"S. cerevisiae deletion strains, locus YLR330W, strain CHS5, hits give low values",0.984
same,normalized growth,"S. cerevisiae deletion strains, locus YLR342W, strain FKS1 (second series), hits give low values",1.02
same,normalized growth,"S. cerevisiae deletion strains, locus YLR342W, strain FKS1, hits give low values",1
same,normalized growth,"S. cerevisiae deletion strains, locus YLR357W, strain rsc2, hits give low values",1.01
same,normalized growth,"S. cerevisiae deletion strains, locus YLR370C, strain arc18, hits give low values",1
same,normalized growth,"S. cerevisiae deletion strains, locus YLR371W, strain rom2, hits give low values",0.96
same,normalized growth,"S. cerevisiae deletion strains, locus YLR384C, strain iki3, hits give low values",1.01
same,normalized growth,"S. cerevisiae deletion strains, locus YLR418C, strain cdc73, hits give low values",1.04
same,normalized growth,"S. cerevisiae deletion strains, locus YML016C, strain PPZ1, hits give low values",1
same,normalized growth,"S. cerevisiae deletion strains, locus YML032C, strain rad52, hits give low values",0.975
same,normalized growth,"S. cerevisiae deletion strains, locus YML120C, strain ndi1, hits give low values",1
same,normalized growth,"S. cerevisiae deletion strains, locus YML124C, strain tub3, hits give low values",0.976
same,normalized growth,"S. cerevisiae deletion strains, locus YMR058W, strain fet3, hits give low values",1.02
same,normalized growth,"S. cerevisiae deletion strains, locus YMR078C, strain ctf18, hits give low values",0.977
same,normalized growth,"S. cerevisiae deletion strains, locus YMR125W, strain sto1, hits give low values",1.01
same,normalized growth,"S. cerevisiae deletion strains, locus YMR129W, hits give low values",1.01
same,normalized growth,"S. cerevisiae deletion strains, locus YMR205C, strain PFK2, hits give low values",0.966
same,normalized growth,"S. cerevisiae deletion strains, locus YMR223W, strain ubp8, hits give low values",0.976
same,normalized growth,"S. cerevisiae deletion strains, locus YMR231W, strain pep5, hits give low values",0.981
same,normalized growth,"S. cerevisiae deletion strains, locus YMR307W, strain GAS1, hits give low values",1.11
same,normalized growth,"S. cerevisiae deletion strains, locus YNL067W, strain RPL9B, hits give low values",1.02
same,normalized growth,"S. cerevisiae deletion strains, locus YNL071W, strain lat1, hits give low values",1
same,normalized growth,"S. cerevisiae deletion strains, locus YNL153C, strain GIM3, hits give low values",1.03
same,normalized growth,"S. cerevisiae deletion strains, locus YNL183C, strain NPR1, hits give low values",0.867
same,normalized growth,"S. cerevisiae deletion strains, locus YNL209W, strain ssb2, hits give low values",1.02
same,normalized growth,"S. cerevisiae deletion strains, locus YNL233W, strain BNI4, hits give low values",1.02
same,normalized growth,"S. cerevisiae deletion strains, locus YNL248C, strain rpa49, hits give low values",1.01
same,normalized growth,"S. cerevisiae deletion strains, locus YNL250W, strain rad50, hits give low values",0.962
same,normalized growth,"S. cerevisiae deletion strains, locus YNL271C, strain bni1, hits give low values",0.977
same,normalized growth,"S. cerevisiae deletion strains, locus YNL298W, strain CLA4, hits give low values",0.991
same,normalized growth,"S. cerevisiae deletion strains, locus YNL307C, strain MCK1, hits give low values",0.971
same,normalized growth,"S. cerevisiae deletion strains, locus YNL322C, strain KRE1 (second series), hits give low values",0.973
same,normalized growth,"S. cerevisiae deletion strains, locus YNR049C, strain mso1, hits give low values",1.01
same,normalized growth,"S. cerevisiae deletion strains, locus YNR052C, strain pop2, hits give low values",0.978
same,normalized growth,"S. cerevisiae deletion strains, locus YOL012C, strain htz1",1.24
same,normalized growth,"S. cerevisiae deletion strains, locus YOL147C, strain pex11, hits give low values",0.983
same,normalized growth,"S. cerevisiae deletion strains, locus YOR001W, strain rrp6, hits give low values",1.03
same,normalized growth,"S. cerevisiae deletion strains, locus YOR061W, strain CKA2, hits give low values",0.999
same,normalized growth,"S. cerevisiae deletion strains, locus YOR069W, strain VPS5, hits give low values",0.995
same,normalized growth,"S. cerevisiae deletion strains, locus YOR070C, strain gyp1, hits give low values",1
same,normalized growth,"S. cerevisiae deletion strains, locus YOR080W, strain dia2, hits give low values",1.01
same,normalized growth,"S. cerevisiae deletion strains, locus YOR083W, strain WHI5, hits give low values",0.997
same,normalized growth,"S. cerevisiae deletion strains, locus YOR106W, strain vam3, hits give low values",0.99
same,normalized growth,"S. cerevisiae deletion strains, locus YOR136W, strain idh2, hits give low values",0.986
same,normalized growth,"S. cerevisiae deletion strains, locus YOR144C, strain elg1, hits give low values",0.995
same,normalized growth,"S. cerevisiae deletion strains, locus YOR184W, strain ser1, hits give low values",0.964
same,normalized growth,"S. cerevisiae deletion strains, locus YOR231W, strain MKK1, hits give low values",0.93
same,normalized growth,"S. cerevisiae deletion strains, locus YOR265W, strain rbl2, hits give low values",1.01
same,normalized growth,"S. cerevisiae deletion strains, locus YOR270C, strain vph1, hits give low values",1.01
same,normalized growth,"S. cerevisiae deletion strains, locus YOR290C, strain snf2, hits give low values",0.987
same,normalized growth,"S. cerevisiae deletion strains, locus YOR316C, strain cot1, hits give low values",0.969
same,normalized growth,"S. cerevisiae deletion strains, locus YPL051W, strain arl3, hits give low values",0.997
same,normalized growth,"S. cerevisiae deletion strains, locus YPL078C, strain atp4, hits give low values",1.02
same,normalized growth,"S. cerevisiae deletion strains, locus YPL106C, strain sse1, hits give low values",1.03
same,normalized growth,"S. cerevisiae deletion strains, locus YPL240C, strain hsp82, hits give low values",1.01
same,normalized growth,"S. cerevisiae deletion strains, locus YPL241C, strain CIN2, hits give low values",1
same,normalized growth,"S. cerevisiae deletion strains, locus YPL256C, strain CLN2, hits give low values",0.907
same,normalized growth,"S. cerevisiae deletion strains, locus YPR119W, strain clb2, hits give low values",0.974
same,normalized growth,"S. cerevisiae deletion strains, locus YPR141C, strain kar3, hits give low values",0.979
same,normalized growth,"S. cerevisiae deletion strains, locus YPR163C, strain tif3, hits give low values",0.974
same,normalized growth,"S. cerevisiae deletion strains, locus YPR167C, strain met16, hits give low values",0.959
same,normalized growth,"S. cerevisiae deletion strains, strain wtn01, hits give low values",0.97
same,normalized growth,"S. cerevisiae strains, strain wild type, hits give low values",0.995
